Source: PubChem BioAssay AID2284339 (EPA ToxCast)
Several values for one entry are separate records, joined by “and”; a condition that tells them apart may be missing. Equal values may be shown once. Activity calls are given as the source filed them. Rule for the calls: active = hit-call score of the fitted dose curve at least 0.9, where 1 is the maximum; inactive = score below 0.9.

Test system: NCBI gene 100038242
Test: CCTE_GLTED_xDIO3: CCTE's Xenopus Iodothyronine Deiodinase Type 3 (xDIO3) Inhibition Assay, Great Lakes Toxicology and Ecology Division (GLTED) Lab
Description: CCTE_GLTED_xDIO3 is a cell-free, single-readout assay designed to test the inhibitory activity of chemicals toward Xenopus (frog) iodothyronine Deiodinase Type 3 (DIO3) enzyme. Enzyme is incubated in presence of test chemical for 3 hours during which uninhibited enzyme liberates free iodide from substrate. Free iodide is measured in a second step using the Sandell-Kolthoff method.CCTE_GLTED_xDIO3 is the assay component measured from the CCTE_GLTED_xDIO assay. It is designed to make measurements of enzyme activity, a form of enzyme reporter, as detected with absorbance signals by spectrophotometry.Data from the assay component CCTE_GLTED_xDIO3 was analyzed at the assay endpoint CCTE_GLTED_xDIO3 in the positive analysis fitting direction relative to DMSO as the negative control and baseline of activity. Using a type of enzyme reporter, loss-of-signal activity can be used to understand deiodinase Type 3 activity. To generalize the intended target to other relatable targets, this assay endpoint is annotated to the 'deiodinase' intended target family, where the subfamily is 'deiodinase Type 3'.
[…]

| Structure (SMILES) | AC50 |
| --- | --- |
| COC(=O)C(F)(F)C(F)(F)OC(F)(C(F)(F)F)C(F)(F)OC(F)=C(F)F (stereo not given) | 7.65 µM (active) |
| O=C(O)C(F)(F)C(F)(F)C(F)(F)C(F)(F)C(F)(F)C(F)(F)C(F)(F)C(F)(F)C(F)(F)C(F)(F)F | 27.7 µM (active) |
| C=CC(=O)OCC(F)(F)C(F)F | 19.8 µM (active) |
| O=S(=O)(O)C(F)(F)C(F)(F)C(F)(F)C(F)(F)C(F)(F)C(F)(F)C(F)(F)C(F)(F)F | 142 µM (active) and 160 µM (active) |
| O=C(O)C(F)(F)C(F)(F)C(F)(F)C(F)(F)C(F)(F)C(F)(F)C(F)(F)C(F)(F)C(F)(F)F | 147 µM (active) |
